# Results filed as inconclusive are left out. Where a call stands in place of a potency, no number is given. The source made the active and inactive calls. Calls follow the shape of the full dose curve.
# Molecular target: Progesterone receptor (Homo sapiens) (UniProt P06401)
# Assay: qHTS assay to identify small molecule agonists of the progesterone receptor (PR) signaling pathway (AID 1346784); also: nearly all actives have a fitted effect of over 30% in size
# Conditions: PR-UAS-bla HEK293T, beta-lactamase FRET ratio, 16 h; series mostly up to 92.4 µM
# Source text: U.S. Tox21 Program National Center for Advancing Translational Sciences [NCATS] NIH Chemical Genomics Center [NCGC] U.S. Environmental Protection Agency [EPA] National Institutes of Environmental Health Sciences [NIEHS] National Toxicology Program [NTP] U.S. Food and Drug Administration [FDA] […] Endocrine disrupting chemicals (EDCs) and their interactions with steroid hormone receptors like PR causes disruption of normal endocrine function. To identify the compounds that activate PR signaling, a PR-UAS-bla GripTite cell line i.e. PR-UAS-bla HEK 293T (Invitrogen, Carlsbad, CA, USA) containing a beta-lactamase reporter gene under the control of an Upstream Activator Sequence (UAS) was used to screen Tox21 10K compound library.
# Tox21 Assay Protocol Summary: PR-UAS-bla HEK 293T cells were dispensed at 3,000 cells/5 uL of assay medium containing 2% charcoal stripped FBS per well into black wall/clear-bottom 1536-well plates using a Multidrop Combi (ThermoFisher Scientific, Waltham, MA) dispenser. After the assay plates were incubated at a 37C and 5% CO2 for 6hr, 23 nL of compounds dissolved in DMSO, positive controls or DMSO only was transferred to the assay plate by a Pintool station (Kalypsys, San Diego, CA). The plates were incubated at 37C and 5% CO2 for 16hr. Then 1 uL of LiveBLAzer B/G FRET substrate was added using a BioRAPTR FRD (Flying Reagent Dispenser, Aurora Discovery, San Diego, CA). After the plates were incubated at room temperature for 2 hours, fluorescence intensity was measured by an Envision plate reader (PerkinElmer, Shelton, CT).
# Sequence of Progesterone receptor (Homo sapiens) (P06401 whole entry, looked up): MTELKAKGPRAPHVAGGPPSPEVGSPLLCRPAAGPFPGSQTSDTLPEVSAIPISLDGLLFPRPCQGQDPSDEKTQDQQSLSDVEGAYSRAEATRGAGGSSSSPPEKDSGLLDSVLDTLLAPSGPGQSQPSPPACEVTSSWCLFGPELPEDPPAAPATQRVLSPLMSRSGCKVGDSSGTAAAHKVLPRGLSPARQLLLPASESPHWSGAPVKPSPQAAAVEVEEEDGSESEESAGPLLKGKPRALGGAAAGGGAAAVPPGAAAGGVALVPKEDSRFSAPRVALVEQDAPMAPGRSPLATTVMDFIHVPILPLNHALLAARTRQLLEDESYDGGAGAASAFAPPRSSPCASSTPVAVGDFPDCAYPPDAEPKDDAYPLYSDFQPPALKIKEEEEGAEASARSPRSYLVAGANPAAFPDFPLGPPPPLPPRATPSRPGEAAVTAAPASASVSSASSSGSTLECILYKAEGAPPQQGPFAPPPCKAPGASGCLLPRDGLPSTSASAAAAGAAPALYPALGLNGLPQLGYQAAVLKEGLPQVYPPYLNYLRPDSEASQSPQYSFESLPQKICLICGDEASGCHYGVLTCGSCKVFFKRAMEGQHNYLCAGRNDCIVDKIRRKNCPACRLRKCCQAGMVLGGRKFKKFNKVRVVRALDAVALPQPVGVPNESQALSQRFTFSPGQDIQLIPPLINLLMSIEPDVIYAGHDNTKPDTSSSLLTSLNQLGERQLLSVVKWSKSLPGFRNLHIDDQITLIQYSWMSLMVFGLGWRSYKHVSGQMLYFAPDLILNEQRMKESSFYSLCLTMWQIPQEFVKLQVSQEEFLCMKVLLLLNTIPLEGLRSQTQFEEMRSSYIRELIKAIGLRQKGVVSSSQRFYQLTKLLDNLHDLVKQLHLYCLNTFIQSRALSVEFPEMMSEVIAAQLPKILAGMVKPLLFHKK
row,Compound,Potency
1,O=Cc1ccccc1C=O,inactive
2,CCCCCCCCCCCCO,inactive
3,CN(Cc1cnc2nc(N)nc(N)c2n1)c1ccc(C(=O)N[C@@H](CCC(=O)O)C(=O)O)cc1,inactive
4,c1ccc2c(c1)ccc1ncccc12,inactive
5,Brc1nc2ccccc2s1,inactive
6,COCCOCCOCCO,inactive
7,CCc1cccc2c3c([nH]c12)C(CC)(CC(=O)O)OCC3 (stereo not given),inactive
8,c1ccc2cc3ccccc3cc2c1,inactive
9,CCOC(=O)C(C)Oc1ccc(Oc2cnc3cc(Cl)ccc3n2)cc1 (stereo not given),inactive
10,CCC(Cc1c(I)cc(I)c(N)c1I)C(=O)O (stereo not given),inactive
11,C/C=C/C(=O)N(CC)c1ccccc1C,inactive
12,Cc1ccc(C(C)(C)C)c(O)c1,inactive
13,CC(C)[C@@H]1CC[C@@H](C)CC1=O,inactive
14,C[C@]12CC[C@@H]3c4ccc(O)cc4CC[C@H]3[C@@H]1CC[C@H]2O,inactive
15,Cc1ccc(C)c(O)c1,inactive
16,OC[C@H]1O[C@@H]2O[C@H]3[C@H](O)[C@@H](O)[C@@H](O[C@H]4[C@H](O)[C@@H](O)[C@@H](O[C@H]5[C@H](O)[C@@H](O)[C@@H](O[C@H]6[C@H](O)[C@@H](O)[C@@H](O[C@H]7[C@H](O)[C@@H](O)[C@@H](O[C@H]1[C@H](O)[C@H]2O)O[C@@H]7CO)O[C@@H]6CO)O[C@@H]5CO)O[C@@H]4CO)O[C@@H]3CO,inactive
17,COc1cc([C@H]2Oc3cc([C@H]4Oc5cc(O)cc(O)c5C(=O)[C@@H]4O)ccc3O[C@@H]2CO)ccc1O,inactive
18,OCCNCCO,inactive
19,Cc1ccc(/C(=C\CN2CCCC2)c2ccccn2)cc1,inactive
20,CC(=O)Oc1c(C)c(C)c2c(c1C)CC[C@@](C)(CCC[C@H](C)CCC[C@H](C)CCCC(C)C)O2,inactive

row,Compound,Potency
1,NC[C@H](O)c1ccc(O)c(O)c1,inactive
2,ClC/C=C/CCl,inactive
3,C=CC(=O)OCCCC,inactive
4,CC(C)(C)c1cccc(C(C)(C)C)c1O,inactive
5,CC(=O)Oc1ccc(C(c2ccc(OC(C)=O)cc2)c2ccccn2)cc1,inactive
6,NCCOCCO,inactive
7,IC(I)I,inactive
8,COc1ccc2nc(N)sc2c1,inactive
9,Clc1ccc(Sc2cc(Cl)c(Cl)cc2Cl)cc1,inactive
10,O=C1OC2(c3ccccc31)c1cc(I)c(O)c(I)c1Oc1c2cc(I)c(O)c1I,inactive
11,Nc1cc([N+](=O)[O-])ccc1C(=O)O,inactive
12,CN(C)CCCN1c2ccccc2Sc2ccc(Cl)cc21,inactive
13,CC(=O)Nc1ccc2c(c1)Cc1cc(NC(C)=O)ccc1-2,inactive
14,Nc1ccc(O)c(N)c1,inactive
15,COc1ccc(C(=O)c2ccccc2O)c(O)c1,inactive
16,CCCOCCO,inactive
17,CCO[Si](CCCNC(N)=O)(OCC)OCC,inactive
18,Nc1ccc(N)c(Cl)c1,inactive
19,C=C[C@@]1(C)CC(=O)[C@]2(O)[C@@]3(C)[C@@H](O)CCC(C)(C)[C@@H]3[C@H](O)[C@H](OC(C)=O)[C@@]2(C)O1,inactive
20,c1ccc2ncccc2c1,inactive
